In PubChem BioAssay AID1159580 (chemical genetic matrix, 2015):
Screen size: about 5,500 compounds; about 2,000 (36%) were called active. Not shown: some 18% with an inconclusive outcome. No stated cut-off is given here; in the data, active means normalized growth mostly below about 0.91 (no sharp cut-off); inconclusive means no clear call, values can overlap the other calls; inactive means mostly above about 0.92. This is one part of the list.

Test: chemical genetic growth profiling, strain panel (AID 1159580);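 further: tested at 20 µM; growth read once vehicle control cultures reached saturation at 30 °C; 1 = growth at the plate median or of vehicle wells; lower values mean less growth of the strain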
Settings: growth OD

Measured: normalized growth

CC1=CC(=O)c2ccccc2C1=O
inactive: S. cerevisiae deletion strains, locus YKL068W, hits give low values 1.01 | S. cerevisiae deletion strains, locus YKR026C, strain gcn3, hits give low values 1.03 | S. cerevisiae deletion strains, locus YKR091W, strain srl3, hits give low values 1.03 | S. cerevisiae deletion strains, locus YLL001W, strain dnm1, hits give low values 0.93 | S. cerevisiae deletion strains, locus YLL026W, hits give low values 0.997 | S. cerevisiae deletion strains, locus YLL041C, strain sdh2, hits give low values 1.04 | S. cerevisiae deletion strains, locus YLR258W, strain gsy2, hits give low values 0.933 | S. cerevisiae deletion strains, locus YLR262C, strain YPT6 (second series), hits give low values 0.916 | S. cerevisiae deletion strains, locus YLR320W, strain mms22, hits give low values 0.881 | S. cerevisiae deletion strains, locus YLR342W, strain FKS1, hits give low values 1.01 | S. cerevisiae deletion strains, locus YLR357W, strain rsc2, hits give low values 1.04 | S. cerevisiae deletion strains, locus YLR370C, strain arc18, hits give low values 0.958 | S. cerevisiae deletion strains, locus YLR384C, strain iki3, hits give low values 1.04 | S. cerevisiae deletion strains, locus YML120C, strain ndi1, hits give low values 0.968 | S. cerevisiae deletion strains, locus YMR125W, strain sto1, hits give low values 1.04 | S. cerevisiae deletion strains, locus YMR129W, hits give low values 1.01 | S. cerevisiae deletion strains, locus YMR231W, strain pep5, hits give low values 1.02 | S. cerevisiae deletion strains, locus YNL209W, strain ssb2, hits give low values 0.983 | S. cerevisiae deletion strains, locus YNL322C, strain KRE1 (second series), hits give low values 0.999 | S. cerevisiae deletion strains, locus YNR049C, strain mso1, hits give low values 1.02 | S. cerevisiae deletion strains, locus YOR001W, strain rrp6, hits give low values 0.923 | S. cerevisiae deletion strains, locus YOR070C, strain gyp1, hits give low values 0.959 | S. cerevisiae deletion strains, locus YOR080W, strain dia2, hits give low values 1.03 | S. cerevisiae deletion strains, locus YOR265W, strain rbl2, hits give low values 0.983 | S. cerevisiae deletion strains, locus YOR290C, strain snf2, hits give low values 1.02 | S. cerevisiae deletion strains, locus YPL078C, strain atp4, hits give low values 0.941 | S. cerevisiae deletion strains, locus YPL106C, strain sse1, hits give low values 0.904 | S. cerevisiae deletion strains, locus YPL240C, strain hsp82, hits give low values 1
active: S. cerevisiae deletion strains, locus YJR075W, strain HOC1, hits give low values 0.0628 | S. cerevisiae deletion strains, locus YKL009W, strain mrt4, hits give low values 0.0847 | S. cerevisiae deletion strains, locus YKL085W, strain MDH1 (second series), hits give low values 0.494 | S. cerevisiae deletion strains, locus YKL085W, strain MDH1, hits give low values 0.494 | S. cerevisiae deletion strains, locus YKL160W, strain elf1, hits give low values 0.822 | S. cerevisiae deletion strains, locus YKL190W, strain CNB1, hits give low values 0.0475 | S. cerevisiae deletion strains, locus YKR001C, strain vps1, hits give low values 0.0601 | S. cerevisiae deletion strains, locus YLR027C, strain aat2, hits give low values 0.862 | S. cerevisiae deletion strains, locus YLR039C, strain RIC1, hits give low values 0.0839 | S. cerevisiae deletion strains, locus YLR058C, strain SHM2, hits give low values 0.0596 | S. cerevisiae deletion strains, locus YLR102C, strain apc9, hits give low values 0.0585 | S. cerevisiae deletion strains, locus YLR113W, strain HOG1, hits give low values 0.294 | S. cerevisiae deletion strains, locus YLR221C, strain rsa3, hits give low values 0.819 | S. cerevisiae deletion strains, locus YLR262C, strain YPT6, hits give low values 0.155 | S. cerevisiae deletion strains, locus YLR268W, strain sec22, hits give low values 0.0659 | S. cerevisiae deletion strains, locus YLR330W, strain CHS5, hits give low values 0.0494 | S. cerevisiae deletion strains, locus YLR342W, strain FKS1 (second series), hits give low values 0.0779 | S. cerevisiae deletion strains, locus YLR371W, strain rom2, hits give low values 0.0598 | S. cerevisiae deletion strains, locus YLR418C, strain cdc73, hits give low values 0.0923 | S. cerevisiae deletion strains, locus YML016C, strain PPZ1, hits give low values 0.0501 | S. cerevisiae deletion strains, locus YML032C, strain rad52, hits give low values 0.112 | S. cerevisiae deletion strains, locus YML124C, strain tub3, hits give low values 0.0587 | S. cerevisiae deletion strains, locus YMR058W, strain fet3, hits give low values 0.832 | S. cerevisiae deletion strains, locus YMR078C, strain ctf18, hits give low values 0.0795 | S. cerevisiae deletion strains, locus YMR205C, strain PFK2, hits give low values 0.799 | S. cerevisiae deletion strains, locus YMR223W, strain ubp8, hits give low values 0.0622 | S. cerevisiae deletion strains, locus YMR263W, strain SAP30, hits give low values 0.0592 | S. cerevisiae deletion strains, locus YMR307W, strain GAS1, hits give low values 0.118 | S. cerevisiae deletion strains, locus YNL067W, strain RPL9B, hits give low values 0.0512 | S. cerevisiae deletion strains, locus YNL071W, strain lat1, hits give low values 0.543 | S. cerevisiae deletion strains, locus YNL128W, strain TEP1, hits give low values 0.0609 | S. cerevisiae deletion strains, locus YNL153C, strain GIM3, hits give low values 0.0481 | S. cerevisiae deletion strains, locus YNL183C, strain NPR1, hits give low values 0.393 | S. cerevisiae deletion strains, locus YNL233W, strain BNI4, hits give low values 0.0537 | S. cerevisiae deletion strains, locus YNL248C, strain rpa49, hits give low values 0.883 | S. cerevisiae deletion strains, locus YNL250W, strain rad50, hits give low values 0.513 | S. cerevisiae deletion strains, locus YNL271C, strain bni1, hits give low values 0.705 | S. cerevisiae deletion strains, locus YNL298W, strain CLA4, hits give low values 0.363 | S. cerevisiae deletion strains, locus YNL307C, strain MCK1, hits give low values 0.0683 | S. cerevisiae deletion strains, locus YNL322C, strain KRE1, hits give low values 0.047 | S. cerevisiae deletion strains, locus YNR052C, strain pop2, hits give low values 0.12 | S. cerevisiae deletion strains, locus YOL006C, strain TOP1, hits give low values 0.0979 | S. cerevisiae deletion strains, locus YOL147C, strain pex11, hits give low values 0.0692 | S. cerevisiae deletion strains, locus YOR061W, strain CKA2, hits give low values 0.05 | S. cerevisiae deletion strains, locus YOR069W, strain VPS5, hits give low values 0.0532 | S. cerevisiae deletion strains, locus YOR083W, strain WHI5, hits give low values 0.882 | S. cerevisiae deletion strains, locus YOR106W, strain vam3, hits give low values 0.818 | S. cerevisiae deletion strains, locus YOR136W, strain idh2, hits give low values 0.0688 | S. cerevisiae deletion strains, locus YOR144C, strain elg1, hits give low values 0.063 | S. cerevisiae deletion strains, locus YOR184W, strain ser1, hits give low values 0.0695 | S. cerevisiae deletion strains, locus YOR231W, strain MKK1, hits give low values 0.277 | S. cerevisiae deletion strains, locus YOR270C, strain vph1, hits give low values 0.776 | S. cerevisiae deletion strains, locus YOR316C, strain cot1, hits give low values 0.0564 | S. cerevisiae deletion strains, locus YPL051W, strain arl3, hits give low values 0.892 | S. cerevisiae deletion strains, locus YPL055C, strain LGE1, hits give low values 0.0708 | S. cerevisiae deletion strains, locus YPL241C, strain CIN2, hits give low values 0.0549 | S. cerevisiae deletion strains, locus YPL256C, strain CLN2, hits give low values 0.356 | S. cerevisiae deletion strains, locus YPR119W, strain clb2, hits give low values 0.063 | S. cerevisiae deletion strains, locus YPR141C, strain kar3, hits give low values 0.859 | S. cerevisiae deletion strains, locus YPR163C, strain tif3, hits give low values 0.0724 | S. cerevisiae deletion strains, locus YPR167C, strain met16, hits give low values 0.0586 | S. cerevisiae deletion strains, strain wtn01, hits give low values 0.0598 | S. cerevisiae strains, strain wild type, hits give low values 0.0461
